# Screening data as filed in PubChem BioAssay.
# HTT-AS act – HTT-AS promoter activation. 48,000 compounds, 0.24% hits. Potency, µM (top dose mostly 57.5 µM), for inactives: at the highest dose activity change, positive = activation, actives largely listed as activators. HEK293 HTT-AS promoter firefly luciferase reporter, 24 h; response scale: percent change from vehicle, -100% = no light; further: potency means the concentration at half of the fitted maximal effect; nearly all actives have a fitted effect of over 55% in size
#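 Luminescence was read after Dual-Glo reagent and a 10 min room-temperature incubation. Values were normalized to vehicle (0% activity) and zero RLU (-100% activity). Reporter HEK293 cells had been exposed to compounds (up to 57.5 uM final) for 24 h.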
# NTMT1 inh – NTMT1 methyltransferase inhibition | Q9BV86 | NTMT1 MTase-Glo SAH luminescence, purified enzyme | Potency, µM (highest dose often 114 µM), inactives show top-dose activity change, negative = inhibition, most hits filed as inhibitors | 59,000 compounds, 2.5% hits | AID 1645870;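 further: potency means the concentration at half of the fitted maximal effect; plate controls were DMSO vehicle for no effect and no enzyme for full effect; nearly all actives have a fitted effect of over 65% in size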
# DRV1 agonist – activates human resolvin D1 receptor GPR32; O75388; CHO-K1 GPR32 beta-arrestin PathHunter luminescence, 90 min; zero percent set by DMSO-only wells; activation, % at 76.9 µM; 48,000 compounds, 2.5% hits; AID 1346428;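 active means activation of at least 60% and not above a set upper limit, about 1 call in 100 departs from these limits; inconclusive means activation of 40% to 60%, or above that upper limit; inactive means activation under 40%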; further: 0% is about no effect
#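 PathHunter enzyme-fragment complementation, CHO-K1 GPR32 stable line; 2,500 cells/well, overnight attach; cpd 90 min 37 °C 5% CO2; detection reagent 1 h RT; chemiluminescence. DMSO = EC0.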
# FH mod – Identification of activators of human fumarate hydratase by quantitative high-throughput screening. FH coupled MDH/diaphorase resazurin fluorescence, 15 min. Potency, µM (top dose mostly 79.9 µM), without a hit: top-dose activity change, negative = inhibition, hits mostly inhibitors. 54,000 compounds, 0.22% hits. AID 1347055, 2019; further: potency means the concentration at half of the fitted maximal effect; on the % scale 0 is the no-effect control and ±100 the full control effect; the screen sought activators but most active calls are inhibition curves; nearly all actives have a fitted effect of over 45% in size
# Target sequence (P07954 whole entry, looked up): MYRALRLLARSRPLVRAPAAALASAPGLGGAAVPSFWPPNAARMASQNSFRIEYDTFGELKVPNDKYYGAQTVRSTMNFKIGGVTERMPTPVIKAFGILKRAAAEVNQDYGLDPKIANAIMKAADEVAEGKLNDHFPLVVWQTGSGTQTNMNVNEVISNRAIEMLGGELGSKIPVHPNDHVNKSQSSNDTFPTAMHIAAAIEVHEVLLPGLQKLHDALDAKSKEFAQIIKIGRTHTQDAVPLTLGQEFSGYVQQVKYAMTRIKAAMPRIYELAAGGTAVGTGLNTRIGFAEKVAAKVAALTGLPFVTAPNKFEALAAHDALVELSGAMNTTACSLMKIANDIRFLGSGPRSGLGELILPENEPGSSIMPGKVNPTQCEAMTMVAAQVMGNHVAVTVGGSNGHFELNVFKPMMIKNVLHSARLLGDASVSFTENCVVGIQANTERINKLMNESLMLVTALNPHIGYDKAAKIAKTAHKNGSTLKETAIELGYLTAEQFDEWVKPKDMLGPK
# HTT prom inh – inhibits huntingtin promoter activity; HEK293 HTT promoter firefly luciferase reporter, 24 h; Potency, µM (top dose mostly 57.5 µM), without a hit: at the highest dose activity change, negative = inhibition, usual class: inhibitors; 48,000 compounds, 0.93% hits; AID 1508623; further: potency means the concentration at half of the fitted maximal effect; nearly all actives have a fitted effect of over 50% in size
#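 HEK293 luciferase promoter-reporter cells (2,500/well) plated 24 h, then compounds added at up to 57.5 uM final for 24 h at 37 °C. Firefly luminescence by Dual-Glo, normalized to vehicle (0%) and zero RLU (-100%).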
# * marks the source's active call; other numbers are inactive results; ? = inconclusive; nt = no result given; ! = not confirmed by another sample; [ ] = dose if it differs, or a comment. Only some compounds are listed: those with a hit (about 4.7% of all), similar ones and a draw of the others. Unless noted, the call rests on the fitted dose curve; in most records, active means well fitted curve in the direction sought with a large enough effect; inconclusive means small, poorly fitted or top-dose-only effect, or another doubt; inactive means no such curve, though single readings can be large; an effect the other way counts as inactive or inconclusive.
SMILES,HTT-AS act,NTMT1 inh,DRV1 agonist,FH mod,HTT prom inh
CCOc1ccccc1N1CC(c2nc3ccccc3n2CCOc2ccc(C(C)(C)C)cc2)CC1=O (centres undefined),-16%,4%,73*,-5%,-5%
COc1ccc(C(=O)Nc2cccc(OCc3cc(=O)n4c5c(sc4n3)CCCC5)c2)cc1OC,12%,11%,63*,2%,2%
CCC(C)(C)c1ccc(CC(C)CN2C[C@@H](C)O[C@@H](C)C2)cc1 (some centres undefined),-11%,-51%[57.5 µM],113*,8%[53.3 µM],-5%
CCc1ccccc1-n1nnc(-c2nsc(NC(=O)c3ccc(C)c(C)c3)n2)c1C,-67%,14%,72*,-5%,?
O=C1CC(c2ccc(Cl)cc2)c2cc3c(cc2N1)OCCO3 (centres undefined),-29%,-7%,80*,-18%,?
OCCN(CCO)c1ncnc2c1cnn2-c1ccc(F)cc1,7.9µM*,7%,9,4%,44%
Cc1noc(/C=C/c2ccco2)c1S(=O)(=O)N1CCC(C(=O)Nc2ccc(F)c(Cl)c2)CC1,-45%,6%,-15,-13%,32µM*
CCOc1cc(CNC(=O)C(NS(=O)(=O)c2cccs2)C(C)C)cc(OCC)c1OCC (centres undefined),12%,-5%,-4,1%,-14%
CC(Sc1nc(=O)cc(N)n1CCc1ccccc1)C(=O)Nc1ccc(Cl)cc1 (centres undefined),3%,-4%,-13,-12%,-19%
O=c1c2oc3ccccc3c2n(Cc2ccccc2Cl)c(=O)n1Cc1ccco1,-17%,4%,-13,2%,-9%
Cc1ccccc1CN1C(=O)c2ccccc2Sc2ccc(C(=O)O)cc21,-16%,8%,4,-19%,-7%
CCCN(CCC)C(=O)Cn1c(=O)n(-c2ccc(Cl)cc2)c(=O)c2c3c(sc21)CCCC3,-7%,6%,-24,-3%,-10%
O=C1Nc2ccccc2Oc2cc(Oc3ccccc3)ccc21,-7%,-13%,-14,-9%,-12%
Cc1ccc2oc(-c3ccc(C)c(NC(=O)C(C)(C)Oc4ccc(Cl)cc4)c3)nc2c1,10µM*,11%,-2,-21%,49%
CCCCNC(=O)CN1CCN(c2ncc(NC(=O)c3ccc(Cl)cc3)cc2C(=O)O)CC1,-11%,40µM*,11,-30%,-17%
O=C1CC2(CCCC2)CC(=O)N1,0%,16%[57.5 µM],65*,-3%[53.3 µM],12%
CCOCCOC(=O)c1ccc2c(c1)N(Cc1ccccc1C#N)C(=O)c1ccccc1S2(=O)=O,0%,-28%,1,-12%,-9%
Cc1ccc(NC(=O)c2cc(S(=O)(=O)N3CCC(C)CC3)cn2C)cc1Cl,-12%,89µM*,-1,-4%,-11%
Cc1cc(SCc2sc(-c3ccc(C(F)(F)F)cc3)nc2C)ccc1OCC(=O)O,21%,79µM*!,nt,-5%[53.3 µM],14%
Cc1ccccc1OCC(=O)Nc1ccc(S(=O)(=O)N(Cc2ccccc2)c2ccccc2)cc1,-3%,4%,-5,-18%,-21%
O=c1c(-c2ccc(O)cc2)coc2cc(O)ccc12,?,?,-5,-28%[53.3 µM],0%
Cc1cc(Nc2cccc(C(F)(F)F)c2)nc2ccc(NC(=O)c3cncc(Br)c3)cc12,-72%,2%,-23,32µM*,?
Cc1cccc(Nc2nc(-c3ccccc3)nc3ccccc23)c1,-30%,-10%,110*,?,-23%
CCC(=C(c1ccc(OCCN2CCCC2)cc1)c1ccc(OCCN2CCCC2)cc1)c1ccccc1,nt,0%[57.5 µM],nt,-1%,nt
Cc1nc2cc(C(=O)NCc3ccccn3)nn2c(C)c1Cc1cccc(Cl)c1,nt,-3%[57.5 µM],nt,-16%,nt
SMILES,HTT-AS act,NTMT1 inh,DRV1 agonist,FH mod,HTT prom inh
O=C(CC(c1cccs1)N1Cc2ccccc2C1=O)Nc1ccccc1 (centres undefined),-27%,-2%,30,11%,-22%
Cn1nc(-c2ccc(C(F)(F)F)cc2)nc2c(=O)n(C)c(=O)nc1-2,nt,-3%[57.5 µM],nt,4µM*,nt
OCCOc1ccc(/C(=C(/CCCl)c2ccccc2)c2ccccc2)cc1,nt,14%,nt,nt,nt
COc1cccc(-c2nc(SCc3cc(=O)c4cc(Cl)ccc4[nH]3)n[nH]2)c1,-19%,7%,?,-9%,-30%
Cc1cccc(N(CC(=O)NCCSc2ccc(Cl)cc2)S(C)(=O)=O)c1C,-41%,20%,103*,-12%,?
c1ccc(-c2cc3ncc4c(n3n2)-c2ccccc2OC4)cc1,1.6µM*,?,-6,0%,67%
Nc1ccc2cc3ccc(N)cc3nc2c1,-44%,35µM*,32,-15%[53.3 µM],?
CCOc1ccc(-c2cc(C(=O)N3CCN(c4cccc(C)c4)C(C)C3)c3ccccc3n2)cc1 (centres undefined),0%,-8%,-16,-38%,-18%
CCOc1ccc(-c2cc(CCCC(=O)NCCc3ccc(SC)cc3)no2)cc1,-79%,-1%,17,2%,0.79µM*
COc1ccc(CCNC(=O)CSc2cn(CCNC(=O)c3ccccc3F)c3ccccc23)cc1OC,-27%,-8%,80*,-13%,-30%
CN(C)c1cccc(-c2nnc(N3CCC(C(N)=O)CC3)s2)c1,nt,-2%,nt,nt,nt
CC/C(=C(\c1ccccc1)c1ccc(OCCN(C)C)cc1)c1ccccc1,-29%,?,-31,?,-16%
Clc1cccc(CSc2nnc(C3CCNCC3)o2)c1,2%,-26%,-7,-15%,3%
Cc1cccc(NS(=O)(=O)c2ccc(-n3cccn3)cc2)c1C,-45%,?,73*,-12%,?
Cc1oc2c(c(C)cc3oc(=O)c(CC(=O)NCc4ccc(F)cc4)c(C)c32)c1C,-4%,0%,-13,2%,-1%
OCc1cnc(SCc2cccc(F)c2)n1Cc1ccc(F)cc1,-31%,-26%,89*,-5%,-19%
Fc1ccc(-n2ncc3c(NCCC4=CCCCC4)ncnc32)cc1,10µM*,?,39,-6%,38%
CC(C)CN(CCNC(=O)c1cc(-c2ccc(Cl)s2)nc2ccccc12)CC(C)C,-9%,9%,-11,4%,-5%
